Screening results deposited in PubChem BioAssay by National Center for Advancing Translational Sciences (NCATS).
The list is not random: actives were taken first. Their share in the collection is about 21%.
Pf growth 96h = P. falciparum growth inhibition at 96 hour, primary screen for plastid delayed-death inhibitors | P. falciparum luciferase reporter growth, 96 h | Potency, µM (doses to about 28.7 µM), without a hit: at the highest dose activity change, negative = inhibition, most hits filed as inhibitors | actives 6.9% (n = 320,000) | AID 504834; note: potency is the fitted concentration of half-maximal effect; % is set by controls: 0 for no effect and ±100 for the full control effect
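Infected RBCs, 2% Hct / 0.05% parasitemia final; luciferase-reporter P. falciparum; cpd 96 h, 37 C, 5% CO2; luciferase detection reagent; luminescence.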
Shiga inhibitor = Shiga toxin inhibition; AID 2315; inhibition, % at 38.7 µM; Vero cells, Shiga toxin protein synthesis inhibition reporter; actives 9.2% (n = 290,000); in the data active = inhibition mostly above about 28%, no sharp cut-off; inactive = mostly below about 43%; note: 0% is about no effect
CHX counter = affects cycloheximide protein synthesis inhibition readout, counter-screen. cell reporter, cycloheximide protein synthesis inhibition counterscreen. max response, %. actives 12% (n = 300,000); in the data active = max response mostly above about 13%, no sharp cut-off; inactive = mostly below about 14%; note: read at 38.3 µM for the half of the compounds with a filed dose; 0% is about no effect
Pf growth 48h = inhibits P. falciparum growth in the first generation, 48 h; P. falciparum luciferase growth in erythrocytes, 48 h; Potency, µM (titrated, usually from 28.7 µM), for inactives: at the highest dose activity change, negative = inhibition, actives largely listed as inhibitors; actives 5.9% (n = 310,000); AID 504832; note: potency is the fitted concentration of half-maximal effect; % is set by controls: 0 for no effect and ±100 for the full control effect
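Here the parasites carry a stable luciferase gene and grow inside erythrocytes in Albumax-based RPMI medium with compound for one erythrocytic cycle. Activity is scored as loss of luminescent signal.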
NS1 function inh = blocks influenza NS1 protein function | Potency, µM (highest dose often 46.1 µM), without a hit: top-dose activity, positive = more growth | actives 0.4% (n = 270,000); calls by dose curve; note: potency is the fitted concentration of half-maximal effect; actives are rising curves; nearly all actives have a fitted effect of over 50% in size
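Read-out: OD600 growth recovery of NS1-expressing budding yeast. Cells grown overnight at 30C in -URA glucose medium, washed, resuspended and diluted 1:100 in 2% galactose assay medium, pH 6.0. Same strain lacking NS1 served as positive control.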
Active calls of the source: *; u = inconclusive; x = not tested or not shown; + = active, no number; [ ] = another dose, or the depositor's remark. Unless noted, calls come from the whole dose curve; as a rule, active = well fitted inhibition curve with a large enough effect; inconclusive = small, poorly fitted or top-dose-only effect, or another doubt; inactive = no such curve, though single readings can be large or run the other way.

SMILES | Pf growth 96h | Shiga inhibitor | CHX counter | Pf growth 48h | NS1 function inh
Cc1ccc(S(=O)(=O)N2CCN(CCOc3c(Cl)cccc3Cl)CC2)cc1C | -6% | x | x | u | x
O=C(O)COCC(=O)N1CCc2c([nH]c3ccccc23)C1C(F)(F)F (configuration not stated) | 52% | -3 | -1 | -2% | 0%
CCOC(=O)N1CCN(C(=O)c2ccccc2NC(=O)c2ccc(C(C)(C)C)cc2)CC1 | u | -3 | -2 | 10µM* | -9%
CC(C)CC(=O)Nc1cccc(-c2nc3ccccc3o2)c1 | u | 62* | 22* | 0% | -20%
COc1ccccc1Nc1nnc(SCC(=O)N2CCCC2)s1 | x | 86 | 33* | -13% | -5%
COc1ccc(NCc2ccc([N+](=O)[O-])s2)c(OC)c1 | u | 34* | 25* | -11% | -28%
O=C(O)C1C2C=CC(C2)C1C(=O)NCc1cccs1 (configuration not stated) | 4.1µM* | -4 | -5 | -1% | 0%
CCCn1c(C)cc(C(=O)COc2ccc(-c3nnco3)cc2)c1C | u | 67* | 42* | u | -3%
Cc1ccc(/C=N/N2CCN(c3ccccn3)CC2)cc1 | 68% | 64* | 47* | 86% | x
Cc1ccc(CNC(=O)C(=O)Nc2nccs2)cc1 | 6% | 16 | -2 | 13% | 8%
COC(=O)Nc1ccc(OCc2ccccc2)cc1 | 0% | 72* | 60* | 151% | -40%
CC(C)C[C@H](NC(=O)[C@@H](N)Cc1ccccc1)C(=O)N[C@@H](Cc1ccccc1)C(=O)N[C@@H](CCC(N)=O)C(=O)N1CCC[C@H]1C(=O)N[C@@H](CCC(N)=O)C(=O)N[C@@H](CCCN=C(N)N)C(=O)N[C@@H](Cc1ccccc1)C(N)=O | x | -11 | -1 | x | x
Cc1c(/C=N/NC(=O)C(NC(=O)c2ccc3c(c2)OCO3)C(C)C)c2ccccc2n1C (configuration not stated) | -15% | 11 | -4 | -4% | u
CCO[C@@H]1OC(C(=O)N2CCN(Cc3ccccc3)CC2)=C[C@H](c2ccc(Br)cc2)[C@H]1CCCO | 13µM* | -8 | 1 | u | -13%
CCCc1cc(=O)oc2cc(OCc3ccc(OC)cc3)c(Cl)cc12 | -11% | -12 | 6 | 15% | 4%
O=C(c1cccs1)N1CCN(c2cccc(Cl)c2)CC1 | 94% | x | -2 | 4% | -44%
CC(C)(C)c1ccc(Oc2ccc(NC(=O)c3cccs3)cn2)cc1 | 13µM* | 2 | 9 | 2.6µM* | -6%
Cc1sc2nc(-c3ccccc3)oc(=O)c2c1C | u | 113* | 66* | 40% | x
COc1ccc(-c2nn(-c3ccccc3)cc2C(=O)NCC(c2cccs2)N2CCOCC2)cc1 (configuration not stated) | u | x | x | 13µM* | x
Cn1cc([N+](=O)[O-])c(C(=O)N/N=C/c2ccncc2)n1 | 31% | -4 | 1 | u | -8%
COc1ccc(-c2noc(CSc3ccccc3)n2)cc1OC | 33% | 67* | 39* | 49% | -12%
COc1ccc(NC(=O)O/N=C/c2ccccc2)cc1 | u | 79* | 40* | 6% | -29%
N#C/C(C(=O)N1CCCCC1)=C1/N=C(N)c2ccccc21 | 34% | 37 | 16* | 26% | 3%
C/C(CCN1CCc2nc(-c3ccccc3)c(-c3ccccc3)cc2C1)=N\O[C@H](C)c1cn([C@H](CO)Cc2ccccc2)nn1 | 13µM* | -7 | -1 | 9.3µM* | 10%
CCOC(=O)c1c(C)c(C(=O)O)n(C)c1C | u | -15 | -9 | 10% | 9%
SMILES | Pf growth 96h | Shiga inhibitor | CHX counter | Pf growth 48h | NS1 function inh
CCOc1ccc(N(CC(=O)Nc2cccc(Br)c2)S(C)(=O)=O)cc1 | -48% | 64* | 26* | 3% | 8%
COc1ccc(NC(=O)O/N=C/c2ccccc2Cl)cc1 | 39% | 72* | 30* | 27% | -3%
CCOc1ccc(N(CC(=O)Nc2cc(C)cc(C)c2)S(C)(=O)=O)cc1 | 4% | 75* | 59* | 18% | 2%
CC1CN(c2ccc([N+](=O)[O-])c(NCCOc3ccccc3)c2)CCN1 (configuration not stated) | 10% | -12 | -2 | u | 0%
CCOC(=O)C1=C(CBr)NC(=O)NC1C (configuration not stated) | 40% | -2 | -3 | 27% | x
Cc1ccc([N+](=O)[O-])cc1NC(=O)c1cccnc1 | 10µM* | -12 | -4 | -4% | -1%
COc1cc(N2CCCC2)c(OC)cc1/C=C(/C#N)c1cccc(F)c1 | x | -16 | 0 | 10µM* | 11%
COc1ccc(CCN2C(=S)NC3CC2(C)Oc2ccc([N+](=O)[O-])cc23)cc1OC (configuration not stated) | 12µM* | -6 | -5 | x | 7%
CC1CCc2sc(C(=O)N=Nc3c(O)[nH]c4ccccc34)cc2C1 (configuration not stated) | 42% | -5 | 12 | 30% | 6%
CC1(C(=O)NC(=S)N(Cc2ccccc2)c2ccccn2)CC1(Cl)Cl (configuration not stated) | u | 30 | 22* | 23% | 15%
COc1cc(CN2CCNC(=O)C2CC(=O)N(C)Cc2ncc[nH]2)cc(OC)c1 (configuration not stated) | u | -19 | 1 | 18% | -5%
Cc1ccc(CN(Cc2ccccc2)C(=S)Nc2ccccc2C)o1 | u | -5 | 1 | u | x
COc1cc(OC)cc(-c2c(C#Cc3ccsc3)c3cc(-c4cccc5[nH]ccc45)ccc3n2C)c1 | 3.3µM* | x | x | 12µM* | x
Cn1cccc1Cc1nnc(SCC(=O)N2CCCC2)n1CCc1ccccc1 | u | -8 | -3 | x | u
CCc1cccc(C)c1Nc1nc2ccccc2n2cnnc12 | 20% | -6 | -6 | x | 0%
O=C(Nc1ccc2nc3ccccc3nc2c1)c1ccc(Br)cc1 | u | 5 | 6 | -2% | 4%
COc1ccc(-c2nsc3c(SCc4ccccc4)ncnc23)cc1 | 1.9µM* | + | 20* | 19% | 19%
Cc1ccc(-c2nc3ncccc3o2)cc1NC(=O)c1sc2ccccc2c1Cl | 1% | 10 | -3 | 9% | 3%
Cc1ccc(CSCC(=O)Nc2ccccc2)cc1 | u | 26* | 32* | -7% | -6%
CC1(C)NC(=O)N(CCCCOc2ccc3c(c2)CCC3)C1=O | x | 16 | 11 | u | -25%
CCOC(=O)CC(NS(=O)(=O)c1ccc2[nH]cc(C(=O)O)c(=O)c2c1)c1ccc(OCC)c(OC)c1 (configuration not stated) | -11% | -2 | -2 | 11% | -10%
COc1ccc(C2C(C(=O)N3CCCCC3)CC(=O)N2c2ccc(OC)cc2)cc1 (configuration not stated) | 9.3µM* | 25 | -2 | 1.7µM* | -3%
C/C(=N\NC(=O)c1ccn(C)n1)c1cccc(NC(=O)c2ccncc2)c1 | u | 45* | 30* | 22% | 5%
Cc1cc2[nH]c(=O)c(=O)[nH]c2cc1S(=O)(=O)NC1CCC(C)CC1 (configuration not stated) | 0% | 2 | 10 | u | 10%
Cc1cc(NC(=O)CSc2nc3c(c(=O)n2-c2ccc(Br)cc2)SCC3)no1 | -23% | 9 | 4 | 7.4µM* | -2%
O=C(NNC(=O)c1ccccn1)c1cccc([N+](=O)[O-])c1 | 17% | 8 | 8 | 13µM* | x
Cc1ccccc1-c1nn(-c2ccccc2)cc1C(=O)NCC(c1ccco1)N1CCCC1 (configuration not stated) | -46% | x | x | u | x
CCC(=O)N1CCN(c2nc3ccc(Br)cc3s2)CC1 | 43% | 59* | 36* | 79% | -10%
